{
  "source": "PubChem BioAssay (NCI)",
  "note": "This is part of a sample that, as a whole, favours compounds with a hit. Of some 83,000 tested, about 20% had one in any assay.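 Negative percent growth values reflect cell death: -40 means 40% of the cells present at the start died, and -100 means all died.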 Values without a mark were called inactive. Active and inactive are the calls of the source. How the source made its calls: active means growth percent below 10; inactive means the rest.",
  "data": [
    {"system": "HL-60(TB) leukemia", "experiment": "NCI-60 one-dose screen, 48 h (100 = growth as untreated, 0 = no growth, -100 = all killed)", "conditions": "10 µM unless noted", "values": [
      {"smiles": "Cc1cc2nc3c4cc(Cl)ccc4n(CC(=S)NCCN(C)C)c3nc2cc1C", "growth": "-63.4% (active)"},
      {"smiles": "CS(=O)(=O)c1nccc(-c2c(-c3cccc(OCc4ccc(Cl)c(C(F)(F)F)c4)c3)nc3sccn23)n1", "growth": "12.5%"},
      {"smiles": "Nc1nc(=O)n([C@H]2C[C@H](O)[C@@H](CO)O2)cc1C=O", "growth": "94.1%"},
      {"smiles": "COc1cc(-c2nn(C(C)(C)C)cc2-c2ccnc(NCCCNS(=O)(=O)c3ccc(Cl)cc3)n2)ccc1Cl", "growth": "64.9%"},
      {"smiles": "c1ccc2c(NCCCN3CCOCC3)c3oc4ccccc4c3nc2c1", "growth": "-21.5% (active)"},
      {"smiles": "COc1ccc(NC(=O)[C@H](C)N)cc1C(=O)Nc1cccc(-c2cc(=O)c3c(OC)c(OC)c(OC)cc3o2)c1", "growth": "58.9%"},
      {"smiles": "CCN(CC)CCOc1ccc(C(=C(C)c2ccc(OC)cc2)c2ccc(OCCN(CC)CC)cc2)cc1", "growth": "-42.9% (active)"},
      {"smiles": "COc1ccc2c(c1)c(CC(=O)[Se]CCC#N)c(C)n2C(=O)c1ccc(Cl)cc1", "growth": "-43.8% (active)"},
      {"smiles": "Cc1nn(-c2ccccc2)c2ncnc(N/N=C/c3ccccc3)c12", "growth": "91.5%"},
      {"smiles": "Cc1ccc(NC(=O)c2ccc(CN3CCOCC3)c(C(F)(F)F)c2)cc1Oc1ccc(-c2[nH]nc3ncnc(N)c23)cc1", "growth": "80.9%"},
      {"smiles": "COc1ccc(-c2cc(C(=O)N=Nc3c(O)[nH]c4ccccc34)c3ccccc3n2)cc1OC", "growth": "106%"},
      {"smiles": "CCCCSC1=C(Cl)CN(c2ccc(Cl)cc2)C1=O", "growth": "85.4%"},
      {"smiles": "NCCNC(=O)c1cccc(COc2ccccc2NC(=O)c2cc(Br)c(Br)[nH]2)c1", "growth": "69.5%"},
      {"smiles": "N/C(=N\\c1nc2c(Cl)cc(Cl)cc2s1)C(Cl)(Cl)Cl", "growth": "4.49% (active)"},
      {"smiles": "COc1c(N2CC3CCCNC3C2)c(F)cc2c(=O)c(C(=O)N/N=C/c3ccc(Br)cc3)cn(C3CC3)c12", "note": "(centres undefined)", "growth": "84%"},
      {"smiles": "CS(=O)(=O)Nc1ccc(-c2nn(-c3ccc(S(C)(=O)=O)cc3)cc2/C=C/C(=O)c2ccc(NC(=O)CO[N+](=O)[O-])cc2)cc1", "growth": "107%"},
      {"smiles": "CC(=O)c1ccc(Nc2nc(SCC(C)C)nc(-c3ccccc3)c2C#N)cc1", "growth": "101%"},
      {"smiles": "COc1ccc(C2c3sc4c(C)cccc4c3Oc3nc(CC(=O)Nc4ccccc4)[nH]c(=O)c32)cc1", "note": "(centres undefined)", "growth": "146%"},
      {"smiles": "CC(C)c1ccc(NCc2cn(-c3ccc(C(=O)O)cc3)nc2-c2cc(C(F)(F)F)cc(C(F)(F)F)c2)cc1", "growth": "83.1%"},
      {"smiles": "C[C@H](CCC(=O)NCc1ccc(C(=O)Nc2ccccc2N)cc1)[C@H]1CC[C@H]2[C@@H]3[C@@H](O)C[C@@H]4C[C@H](O)CC[C@]4(C)[C@H]3CC[C@]12C", "growth": "0.73% (active)"},
      {"smiles": "O=S(=O)(NC1CC2CCC1C2)c1ccc2c(c1)C(=NO)c1cc(S(=O)(=O)NC3CC4CCC3C4)ccc1-2", "note": "(centres undefined)", "growth": "-29.7% (active)"},
      {"smiles": "CCO/C=N/C1=C(C#N)C(c2ccc(OC)cc2)c2sc3c(C)cccc3c2O1", "note": "(centres undefined)", "growth": "-18.5% (active)"},
      {"smiles": "CN1CCN(CCCCCC(=O)Nc2nc(-c3cccc(NS(=O)(=O)c4cccc5c(N(C)C)cccc45)c3)cs2)CC1", "growth": "75.1%"},
      {"smiles": "CN1C(=S)N(C)C2C1NN=C1SC(c3ccccc3)=CC(=O)N12", "note": "(centres undefined)", "growth": "80.7%"},
      {"smiles": "O=C(N/N=C/c1cccs1)c1[nH]c2ccc(Br)cc2c1-c1ccccc1", "growth": "-48.3% (active)"},
      {"smiles": "CCOC(=O)c1c(NCC(=O)Nc2cccc([N+](=O)[O-])c2)sc2c1CCCC2", "growth": "1.42% (active)"},
      {"smiles": "O=C(CCn1c[n+](CC(=O)c2ccc(-c3ccccc3)cc2)c2ccccc21)Nc1cccc2cccnc12", "growth": "-42.3% (active)"},
      {"smiles": "CC(C)C(/C=C/c1[nH]ncc1-c1cc(Cl)ccc1O)N1CCOCC1", "note": "(centres undefined)", "growth": "93.5%"},
      {"smiles": "O=C1[C@@H]2Cc3c([nH]c4ccccc34)[C@H](c3c(Cl)cccc3Cl)N2C(=O)CN1C1CCN(Cc2c(F)cccc2F)CC1", "growth": "109%"},
      {"smiles": "CNc1sc(S(=O)(=O)NC)nc1S(=O)(=O)c1ccc(C)cc1", "growth": "101%"},
      {"smiles": "CCC1=Cc2c(OC)cccc2OC12C=Cc1c(OC)cccc1O2", "note": "(centres undefined)", "growth": "-6.34% (active)"},
      {"smiles": "CCn1c(SCC(=O)Nc2cccc(C(=O)/C=C/c3ccc(Br)cc3)c2)nc2ccccc2c1=O", "growth": "84.7%"},
      {"smiles": "Cc1ccc(C(=O)Nc2ccc(CNCCN3CCOCC3)c(C(F)(F)F)c2)cc1C#Cc1cnc2cccnn12", "growth": "-21.3% (active)"},
      {"smiles": "CC[C@H](CC[C@@H](C)[C@H]1CC[C@H]2[C@@H]3CC(=O)C4=CC(=O)/C(=C/c5ccc([N+](=O)[O-])cc5)C[C@]4(C)[C@H]3CC[C@]12C)C(C)C", "growth": "83.5%"}
    ]}
  ]
}
